MCF10A rerep: inducers of DNA re-replication in MCF 10A breast cells; MCF 10A DNA re-replication, Hoechst nuclear intensity, 48 h; Potency, µM (doses to about 46.1 µM), without a hit: at the top dose activity, positive = re-replication, actives largely listed as activators; 2.9% of 350,000 active; AID 624296; also: potency is read from the fitted curve at half-maximal effect; % of control where 0% means no effect; nearly all actives have a fitted effect of over 50% in size
SW480 rereplic: inducers of DNA re-replication in SW480 colon cancer cells. SW480 DNA re-replication, Hoechst DNA content imaging, 48 h. Potency, µM (series often up to 46.1 µM), for inactives: at the top dose re-replication activation, hits mostly activators. 1.8% of 340,000 active. AID 624297; also: potency is read from the fitted curve at half-maximal effect; % of control where 0% means no effect; nearly all actives have a fitted effect of over 55% in size
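Compounds, transferred as 23 nL by pin tool, were incubated with cells for 48 hr; DNA content per nucleus was then quantified by Hoechst staining and fluorescence plate imaging.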
IL1B secr inh: inhibitors of inflammasome signaling (IL-1 beta secretion). THP-1 LPS/ATP IL-1B secretion, AlphaLISA, 16 h; hits give low values. activity change, % at 57.5 µM. 4.7% of 360,000 active; in the data active = activity change below about -50%; inconclusive = mostly about -30% to -49%; also: % is scaled to controls: 0 for no effect and ±100 for the full control effect
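THP-1 cells pretreated 1 hr with compounds (up to 57.5 uM final), then stimulated with LPS (250 ng/mL final) plus ATP (1.25 mM final); secreted IL-1B measured by AlphaLISA after 16 hr, decreased signal indicating inhibition.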
KB-3-1 cytotox: kills parental KB-3-1 adenocarcinoma cells; KB-3-1 viability, CellTiter-Glo ATP luminescence, 72 h; Potency, µM (series often up to 46.1 µM), most hits filed as cytotoxic; 1.4% of 400,000 active; also: potency is read from the fitted curve at half-maximal effect; % is scaled to controls: 0 for no effect and ±100 for the full control effect; nearly all actives have a fitted effect of over 60% in size
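KB-3-1 parental drug-naive adenocarcinoma cells in DMEM/10% FBS, incubated 72 h at 37 C with pin-transferred compounds across a concentration series. Viability by CellTiter-Glo luminescence; concentration-response curves fitted after normalization.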
KB-V1 cytotox: kills drug-selected multidrug resistant KB-V1 cells; KB-V1 MDR cells viability, CellTiter-Glo, 72 h; Potency, µM (highest dose often 46.1 µM), usual class: cytotoxic; 3.4% of 400,000 active; AID 1347076; also: potency is read from the fitted curve at half-maximal effect; % is scaled to controls: 0 for no effect and ±100 for the full control effect; nearly all actives have a fitted effect of over 60% in size
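Cells of the MDR subline KB-V1 are plated, dosed with compound at multiple concentrations, and incubated 72 h at 37 degrees C; CellTiter-Glo is then added and luminescence read after 10 min.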
* marks the source's active call; other numbers are inactive results. Hits are enriched below; roughly 9.9% of the tested compounds scored in any of these assays. Unless noted, calls follow the shape of the dose curve; as a rule, active = well fitted curve in the direction sought with a large enough effect; inconclusive = small, poorly fitted or top-dose-only effect, or another doubt; inactive = no such curve, though single readings can be large; an effect the other way counts as inactive or inconclusive.

Screening CN1C(=O)/C(=C\c2ccccc2F)Sc2ccc(C(=O)NC3CCN(Cc4ccccc4)CC3)cc21 returned MCF10A rerep inconclusive, SW480 rereplic 20.6µM*, IL1B secr inh -14.3, KB-3-1 cytotox inconclusive and KB-V1 cytotox inactive.
Screening CCOc1ccc(C(=O)CC(C(=O)O)N2CCCCC2)cc1 (stereo unspecified) returned MCF10A rerep inconclusive, SW480 rereplic inconclusive, IL1B secr inh -57.1*, KB-3-1 cytotox inconclusive and KB-V1 cytotox inactive.
`CCn1cc(C(=O)OCC(=O)c2ccccc2)c(=O)c2ccc(C)nc21` gave MCF10A rerep -1.5%, SW480 rereplic -2.0%, IL1B secr inh 32.6, KB-3-1 cytotox inactive and KB-V1 cytotox inconclusive.
COc1ccc(C2CC(=O)N(CC(=O)NCC3CCCO3)c3ccccc3S2)cc1OC (stereo unspecified) was read as MCF10A rerep -3.2%, SW480 rereplic -6.4%, IL1B secr inh -21.7, KB-3-1 cytotox inactive and KB-V1 cytotox inactive.
Screening COc1ccc(-c2cc(C(F)(F)F)nc(SCC(=O)NCc3cccs3)n2)cc1 returned MCF10A rerep 21.7%, SW480 rereplic -6.9%, IL1B secr inh 19.5, KB-3-1 cytotox inactive and KB-V1 cytotox 18.4µM*.
`CCCCCOC(=O)c1cc(=O)[nH]c2ccccc12` gave MCF10A rerep inconclusive, SW480 rereplic -1.1%, IL1B secr inh 13.9, KB-3-1 cytotox 8.2µM* and KB-V1 cytotox 2.31µM*.
c1ccc(COc2ccc(OCCCNC3CCCC3)cc2)cc1 was read as MCF10A rerep inconclusive, SW480 rereplic 25.7%, IL1B secr inh -95.8*, KB-3-1 cytotox inconclusive and KB-V1 cytotox inconclusive.
For NC(=O)c1ccccc1NC(=O)Nc1ccc(F)c(Cl)c1 the results were MCF10A rerep -1.8%, SW480 rereplic -28.7%, IL1B secr inh -5.6, KB-3-1 cytotox inactive and KB-V1 cytotox inactive.
For CCCCCCCCN1C(=O)[C@H](CC(=O)N2CCN(C(=O)C3CC3)CC2)C[C@@]2(C(=O)OCC)CCCC=C12 the results were IL1B secr inh -65.8*, KB-3-1 cytotox inactive and KB-V1 cytotox inactive.
For Cc1cccc(NC(=O)CCCNC(=O)c2ccc(Cl)cc2)n1 the results were MCF10A rerep inconclusive, SW480 rereplic -30.2%, IL1B secr inh inactive, KB-3-1 cytotox inactive and KB-V1 cytotox inactive.
`Cc1cc(=O)oc2cc(NC(=O)c3cccc(S(C)(=O)=O)c3)ccc12` gave MCF10A rerep -2.2%, SW480 rereplic -0.4%, IL1B secr inh -52.5*, KB-3-1 cytotox inactive and KB-V1 cytotox inactive.
`COc1cc2c3c(c1OC)C(=O)CC3CCCC2` (stereo unspecified) gave IL1B secr inh inconclusive, KB-3-1 cytotox inactive and KB-V1 cytotox inactive.
`COc1ccccc1NC(=O)CN1CCC(n2nnc3cc(F)ccc32)CC1` gave MCF10A rerep 11.7%, SW480 rereplic -10.1%, IL1B secr inh -26.1, KB-3-1 cytotox inactive and KB-V1 cytotox inconclusive.
COc1cc(/C=N\NC(=O)C2COc3ccccc3O2)cc(OC)c1O (stereo unspecified) was read as MCF10A rerep 0.1%, SW480 rereplic -5.3%, IL1B secr inh -70.8*, KB-3-1 cytotox inactive and KB-V1 cytotox inconclusive.
Oc1cccc2c(CC(O)c3c[nH]c4ccccc34)ccnc12 (stereo unspecified) was read as KB-3-1 cytotox 0.731µM* and KB-V1 cytotox inconclusive.
COc1ccc(C2c3c(-c4ccccc4O)n[nH]c3C(=O)N2CCc2ccc(OC)c(OC)c2)cc1 (stereo unspecified) was read as MCF10A rerep inconclusive, SW480 rereplic -3.4%, IL1B secr inh -51.4*, KB-3-1 cytotox inactive and KB-V1 cytotox inconclusive.
`COc1cc(/C=N/NC(=O)C2(O)c3ccccc3-c3ccccc32)ccc1O` gave MCF10A rerep -0.5%, SW480 rereplic 8.1%, IL1B secr inh 8.7, KB-3-1 cytotox inactive and KB-V1 cytotox inactive.
